From ChEMBL document CHEMBL3988442, “University of Dundee, Small-Polar-MMV Screening Library” (2021)
For some assays here: Measured potencies and affinities stand elsewhere.

What was measured:
Parameters in all cases: scale not given: direction of the effect not stated beside the values
[1] = target: Protein translocase subunit SecA (Escherichia coli (strain K12)) (UniProt P10408); assay: Assay to Identify E. coli SecA ATPase Inhibitors; type: functional; conditions: 30 µM
[2] = target: T1, Ubiquitin-activating enzyme e1, putative (Leishmania donovani (strain BPK282A1)) (UniProt E9BSI1); assay: Leishmania donovani Ubiquitin Activating Enzyme (LdE1); type: functional; conditions: 30 µM
T1 sequence (whole entry): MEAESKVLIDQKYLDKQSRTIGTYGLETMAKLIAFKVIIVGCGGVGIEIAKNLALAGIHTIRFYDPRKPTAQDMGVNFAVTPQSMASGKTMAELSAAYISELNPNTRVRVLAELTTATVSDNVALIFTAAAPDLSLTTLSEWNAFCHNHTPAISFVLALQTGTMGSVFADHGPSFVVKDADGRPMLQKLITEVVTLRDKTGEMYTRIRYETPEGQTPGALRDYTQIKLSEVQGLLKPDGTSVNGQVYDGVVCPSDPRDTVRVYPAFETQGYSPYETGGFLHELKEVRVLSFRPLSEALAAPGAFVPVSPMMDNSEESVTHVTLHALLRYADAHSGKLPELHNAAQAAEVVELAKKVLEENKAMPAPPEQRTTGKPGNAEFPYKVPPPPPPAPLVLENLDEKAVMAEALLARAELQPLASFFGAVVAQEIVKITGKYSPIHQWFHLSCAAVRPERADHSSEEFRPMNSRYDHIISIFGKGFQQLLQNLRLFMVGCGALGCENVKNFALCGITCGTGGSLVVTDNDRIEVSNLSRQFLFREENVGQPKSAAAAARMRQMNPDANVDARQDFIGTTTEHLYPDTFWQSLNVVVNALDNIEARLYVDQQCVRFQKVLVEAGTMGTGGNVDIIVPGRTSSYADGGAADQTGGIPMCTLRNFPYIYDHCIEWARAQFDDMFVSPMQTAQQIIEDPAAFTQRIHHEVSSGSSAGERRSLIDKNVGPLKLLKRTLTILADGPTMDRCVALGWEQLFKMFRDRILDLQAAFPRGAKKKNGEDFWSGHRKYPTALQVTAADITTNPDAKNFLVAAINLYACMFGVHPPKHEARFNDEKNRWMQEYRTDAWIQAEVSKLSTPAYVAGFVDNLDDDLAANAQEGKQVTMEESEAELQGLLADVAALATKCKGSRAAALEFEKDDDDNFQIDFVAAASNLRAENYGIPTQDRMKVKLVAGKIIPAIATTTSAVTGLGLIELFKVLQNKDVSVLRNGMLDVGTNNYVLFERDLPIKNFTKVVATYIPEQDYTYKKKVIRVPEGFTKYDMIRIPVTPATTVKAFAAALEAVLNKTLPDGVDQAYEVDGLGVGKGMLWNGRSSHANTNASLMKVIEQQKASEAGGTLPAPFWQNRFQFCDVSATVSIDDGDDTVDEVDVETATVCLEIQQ

[3] = target: Sialic acid-binding Ig-like lectin 9 (Homo sapiens) (UniProt Q9Y336); assay: Hs-Siglec9 ALPHAscreen SOP 20170721; conditions: 10 µM
Chain of Sialic acid-binding Ig-like lectin 9 (Homo sapiens) (Q9Y336 whole entry): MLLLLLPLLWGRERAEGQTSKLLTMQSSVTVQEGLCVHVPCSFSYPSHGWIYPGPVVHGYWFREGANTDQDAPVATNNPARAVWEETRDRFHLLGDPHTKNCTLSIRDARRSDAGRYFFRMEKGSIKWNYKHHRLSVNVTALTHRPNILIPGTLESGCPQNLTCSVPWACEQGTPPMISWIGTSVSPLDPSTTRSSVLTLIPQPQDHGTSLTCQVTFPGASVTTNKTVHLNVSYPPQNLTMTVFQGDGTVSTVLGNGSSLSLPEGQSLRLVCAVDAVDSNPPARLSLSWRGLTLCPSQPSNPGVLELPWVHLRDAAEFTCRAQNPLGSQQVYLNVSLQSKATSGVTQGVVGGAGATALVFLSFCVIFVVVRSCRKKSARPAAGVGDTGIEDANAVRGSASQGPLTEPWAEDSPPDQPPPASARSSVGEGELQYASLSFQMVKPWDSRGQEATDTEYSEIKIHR

[4] = system: Trypanosoma cruzi; assay: Trypanosoma cruzi phosphomannomutase and mannose-1-phosphate guanylyltransferase assay; type: functional; conditions: 10 µM
[5] = target: T2, Arginase-2, mitochondrial (Homo sapiens) (UniProt P78540); assay: in vitro enzyme assay to detect the production of urea directly proportional to the activity of Arginase II; type: functional; conditions: 33.3 µM; also: in the data most compounds retested in dose-response had high values
T2 sequence (whole entry): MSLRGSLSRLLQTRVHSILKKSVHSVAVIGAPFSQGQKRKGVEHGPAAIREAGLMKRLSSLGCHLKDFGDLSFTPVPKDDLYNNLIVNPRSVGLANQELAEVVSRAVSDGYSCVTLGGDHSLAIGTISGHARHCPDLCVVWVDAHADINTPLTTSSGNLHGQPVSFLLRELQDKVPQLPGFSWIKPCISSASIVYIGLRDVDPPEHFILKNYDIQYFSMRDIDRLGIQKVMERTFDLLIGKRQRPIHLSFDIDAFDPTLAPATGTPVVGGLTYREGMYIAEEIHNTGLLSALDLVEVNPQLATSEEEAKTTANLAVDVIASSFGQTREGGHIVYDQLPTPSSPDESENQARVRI

[6] = target: T3, Proteasome subunit beta (Trypanosoma cruzi) (UniProt O96673); assay: Trypanosoma cruzi proteasome chymotrypsin-like activity (TcProtChymo) assay.; also: in the data most compounds retested in dose-response had high values; type: functional; conditions: 9.37 µM
T3 sequence (whole entry): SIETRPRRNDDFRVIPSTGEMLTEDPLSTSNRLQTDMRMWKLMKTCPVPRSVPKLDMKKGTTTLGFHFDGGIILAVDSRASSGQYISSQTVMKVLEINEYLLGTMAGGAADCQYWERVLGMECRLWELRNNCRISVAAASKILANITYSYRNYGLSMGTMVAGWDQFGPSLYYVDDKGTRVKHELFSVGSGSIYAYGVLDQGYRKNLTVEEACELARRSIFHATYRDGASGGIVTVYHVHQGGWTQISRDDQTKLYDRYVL

[7] = species: Homo sapiens; assay: To identify inhibition of the IFN signalling (Jak-Stat) pathway via expression of an eGFP reporter gene under the control of an IFN-stimulated response element (ISRE) containing MxA promoter.; type: functional; conditions: 30 µM
[8] = target: T4, Tyrosyl-tRNA synthetase, putative (Trypanosoma cruzi (strain CL Brener)) (UniProt Q4DSP6); assay: Trypanosoma cruzi tyrosyl tRNA synthetase (TcYRS) _High Tyrosine SOP; type: functional; conditions: 30 µM; also: in the data most compounds retested in dose-response had high values
T4 sequence (whole entry): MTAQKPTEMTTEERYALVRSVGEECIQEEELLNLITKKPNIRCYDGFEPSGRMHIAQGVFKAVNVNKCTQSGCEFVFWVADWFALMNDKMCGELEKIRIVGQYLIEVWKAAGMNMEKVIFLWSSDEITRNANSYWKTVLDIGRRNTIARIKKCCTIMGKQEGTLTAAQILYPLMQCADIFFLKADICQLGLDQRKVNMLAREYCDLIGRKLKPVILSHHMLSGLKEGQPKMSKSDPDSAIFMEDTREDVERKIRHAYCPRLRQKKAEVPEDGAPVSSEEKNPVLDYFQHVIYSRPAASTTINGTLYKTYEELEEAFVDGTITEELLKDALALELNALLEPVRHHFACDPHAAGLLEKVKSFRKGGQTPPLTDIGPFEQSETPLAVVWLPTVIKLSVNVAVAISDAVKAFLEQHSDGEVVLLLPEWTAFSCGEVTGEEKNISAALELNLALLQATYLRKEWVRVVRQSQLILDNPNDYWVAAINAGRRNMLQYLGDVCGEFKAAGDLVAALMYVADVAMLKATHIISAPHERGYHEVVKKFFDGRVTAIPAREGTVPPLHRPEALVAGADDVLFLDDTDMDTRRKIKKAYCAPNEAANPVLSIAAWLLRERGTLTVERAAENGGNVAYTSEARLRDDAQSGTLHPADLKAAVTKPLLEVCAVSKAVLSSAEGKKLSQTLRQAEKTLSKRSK

[9] = target: T4, Tyrosyl-tRNA synthetase, putative (Trypanosoma cruzi (strain CL Brener)); assay: Trypanosoma cruzi tyrosyl tRNA synthetase (TcYRS) SOP; type: functional; conditions: 30 µM
[10] = target: Chromo domain-containing protein 1 (Saccharomyces cerevisiae (strain ATCC 204508 / S288c) (Baker's yeast)) (UniProt P32657); assay: ScCHD-1 Enzyme Inhibition Assay; type: functional; conditions: 30 µM; also: in the data most compounds retested in dose-response had high values
Chain of Chromo domain-containing protein 1 (Saccharomyces cerevisiae (strain ATCC 204508 / S288c) (Baker's yeast)) (P32657 whole entry, the tested form may be a part): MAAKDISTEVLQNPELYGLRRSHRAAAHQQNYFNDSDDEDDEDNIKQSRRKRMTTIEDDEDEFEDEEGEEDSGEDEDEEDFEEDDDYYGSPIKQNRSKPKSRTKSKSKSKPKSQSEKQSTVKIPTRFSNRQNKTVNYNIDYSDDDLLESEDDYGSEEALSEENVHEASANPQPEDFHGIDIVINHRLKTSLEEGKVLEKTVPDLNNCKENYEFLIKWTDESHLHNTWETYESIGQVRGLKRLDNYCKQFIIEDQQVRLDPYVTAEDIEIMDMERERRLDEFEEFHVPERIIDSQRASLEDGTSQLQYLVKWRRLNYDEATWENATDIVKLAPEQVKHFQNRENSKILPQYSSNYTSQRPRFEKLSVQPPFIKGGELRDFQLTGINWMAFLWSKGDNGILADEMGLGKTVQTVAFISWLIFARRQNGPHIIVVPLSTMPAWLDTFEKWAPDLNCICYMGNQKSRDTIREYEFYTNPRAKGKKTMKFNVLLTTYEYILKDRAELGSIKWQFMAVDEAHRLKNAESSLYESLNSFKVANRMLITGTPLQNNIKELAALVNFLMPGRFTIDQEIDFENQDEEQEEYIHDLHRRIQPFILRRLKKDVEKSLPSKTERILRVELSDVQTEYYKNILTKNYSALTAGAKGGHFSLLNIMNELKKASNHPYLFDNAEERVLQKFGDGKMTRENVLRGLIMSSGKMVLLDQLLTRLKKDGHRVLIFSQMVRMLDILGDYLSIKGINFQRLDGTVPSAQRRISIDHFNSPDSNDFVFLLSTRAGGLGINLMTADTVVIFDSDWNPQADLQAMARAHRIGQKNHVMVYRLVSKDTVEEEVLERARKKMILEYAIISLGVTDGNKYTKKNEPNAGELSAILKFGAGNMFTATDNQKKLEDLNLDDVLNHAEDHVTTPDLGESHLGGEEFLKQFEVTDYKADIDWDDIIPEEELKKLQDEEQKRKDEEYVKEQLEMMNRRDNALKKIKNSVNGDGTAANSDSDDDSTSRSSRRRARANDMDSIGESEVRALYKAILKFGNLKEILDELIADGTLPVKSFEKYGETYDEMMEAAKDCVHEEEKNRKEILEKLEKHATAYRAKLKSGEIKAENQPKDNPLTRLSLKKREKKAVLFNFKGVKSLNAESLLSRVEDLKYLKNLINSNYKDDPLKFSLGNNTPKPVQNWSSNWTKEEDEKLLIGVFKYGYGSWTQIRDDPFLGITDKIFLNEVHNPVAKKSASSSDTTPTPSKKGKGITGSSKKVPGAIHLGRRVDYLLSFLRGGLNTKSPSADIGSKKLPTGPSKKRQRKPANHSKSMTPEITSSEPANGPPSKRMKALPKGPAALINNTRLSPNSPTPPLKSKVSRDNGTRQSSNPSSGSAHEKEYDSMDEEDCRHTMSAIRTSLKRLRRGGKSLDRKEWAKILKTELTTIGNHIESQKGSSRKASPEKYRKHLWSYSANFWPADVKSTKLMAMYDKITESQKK

Chain of Protein translocase subunit SecA (Escherichia coli (strain K12)) (P10408 whole entry): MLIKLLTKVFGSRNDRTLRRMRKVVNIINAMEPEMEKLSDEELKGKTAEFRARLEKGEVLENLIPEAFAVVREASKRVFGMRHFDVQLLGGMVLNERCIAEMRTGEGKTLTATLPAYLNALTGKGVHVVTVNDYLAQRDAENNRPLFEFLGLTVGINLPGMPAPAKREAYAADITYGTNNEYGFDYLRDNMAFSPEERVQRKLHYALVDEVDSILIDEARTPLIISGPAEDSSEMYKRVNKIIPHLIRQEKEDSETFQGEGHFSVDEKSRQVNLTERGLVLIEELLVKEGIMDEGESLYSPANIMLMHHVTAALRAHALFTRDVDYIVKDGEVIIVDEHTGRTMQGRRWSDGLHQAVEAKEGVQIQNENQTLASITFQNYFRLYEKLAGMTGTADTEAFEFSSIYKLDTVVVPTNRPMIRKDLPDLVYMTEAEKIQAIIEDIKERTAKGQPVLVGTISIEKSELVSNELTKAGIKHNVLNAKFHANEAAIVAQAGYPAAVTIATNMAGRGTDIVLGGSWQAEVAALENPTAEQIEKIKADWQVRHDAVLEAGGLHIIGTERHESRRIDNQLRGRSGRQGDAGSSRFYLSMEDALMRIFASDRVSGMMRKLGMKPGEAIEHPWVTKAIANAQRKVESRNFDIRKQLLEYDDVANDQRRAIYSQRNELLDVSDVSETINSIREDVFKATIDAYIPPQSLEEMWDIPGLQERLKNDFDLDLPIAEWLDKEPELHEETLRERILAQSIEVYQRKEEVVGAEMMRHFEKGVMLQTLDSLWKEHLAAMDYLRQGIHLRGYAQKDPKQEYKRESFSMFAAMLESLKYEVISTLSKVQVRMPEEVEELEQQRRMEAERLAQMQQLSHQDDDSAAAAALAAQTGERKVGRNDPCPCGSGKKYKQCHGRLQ

| SMILES | Percent Effect [1] | Percent Effect [2] | Percent Effect [3] | Percent Effect [4] | Percent Effect [5] | Percent Effect [6] | Percent Effect [7] | Percent Effect [8] | Percent Effect [9] | Percent Effect [10] |
| --- | --- | --- | --- | --- | --- | --- | --- | --- | --- | --- |
| O=C(C1=CCCCC1)N1CCC2(CC1)COC(COc1ccccn1)C2 (stereo not given) | -4.78% | 9.09% | 2.76% | -0.292% | -0.405% | 18.1% | -0.0236% | 3.68% | 17.9% | -3.36% |
| O=C(C1CCOCC1)N1CC[C@H]2C[C@@H](c3ccncn3)O[C@@H]2C1 | -7.3% | 3.9% | 2.39% | 5.55% | -6.48% | 13.7% | -13.3% | 3.68% | 15.4% | 25.1% |
| Cc1nc(CN2CCC3(CC2)NC(=O)CC3c2ccccc2)cs1 (stereo not given) | -3.5% | -1.3% | -0.193% | 0.375% | -0.913% | 9.19% | 4.58% | 8.7% | 12.5% | -9.48% |
| CN(Cc1nc2c(cnn2C)c(=O)[nH]1)Cc1ccc(F)cc1F | -0.314% | 20.5% | -17.8% | 2.72% | -2.05% | 16.8% | 3.63% | 7.18% | 25.3% | -5.98% |
| CC(=O)N(Cc1noc(C2CC2)n1)C1CCN(Cc2ccncc2)C1 (stereo not given) | -3.41% | 5.13% | -20.1% | 11.6% | -4.51% | 4.86% | 4.66% | 1.44% | 10.8% | -5.11% |
| CCN(C)c1ncnc2c1CCN(Cc1ccc(OC)cc1)CC2 | -4.72% | 6.49% | -9.08% | -2.04% | 2.43% | 13.5% | 25.4% | 0.526% | 7.69% | -4.67% |
| CCC(=O)N1CCC(Cc2nccnc2Nc2ccccn2)CC1 | -5.27% | 4% | -4.87% | 1.58% | -1.77% | -5.91% | 18.1% | -4.23% | -2.5% | -20% |
| CN(Cc1ccc2c(c1)OCCO2)C(=O)Cn1ccccc1=O | -0.175% | 13.3% | 1.7% | -5.02% | 5.76% | 19.8% | 3.52% | 2.63% | 7.69% | -7.25% |
| NC(=O)C1CCN(C(=O)c2cccc(OCc3cscn3)c2)CC1 | -1.56% | 10.3% | -4.08% | -3.1% | 5.33% | 5.89% | 26.4% | 2.39% | 10.8% | -2.13% |
| CN(C)C[C@H]1OC[C@@H]2CCN(S(=O)(=O)c3ccccc3)C[C@@H]21 | -7.48% | 3.9% | 9.94% | -4.58% | -5.26% | 7.33% | 5.69% | -2.63% | -5.13% | -2.54% |
| c1ccc(CCNC2CCc3ncnn3C2)nc1 (stereo not given) | -0.356% | 18.2% | -2.1% | -0.373% | -1.84% | 11.8% | 8.49% | 11.8% | 23.5% | -9.93% |
| COc1cc(C)nc(N2CCN(C(=O)CNC(C)(C)C)CC2)n1 | -1.19% | 5.13% | -1.55% | -1.22% | 4.51% | -3.67% | 19.9% | 0.478% | 8.43% | -2.39% |
| CS(=O)(=O)NCC1CCCN(C(=O)c2ccc(Cl)o2)C1 (stereo not given) | 1.32% | 7.79% | -4.36% | -0.746% | 7.58% | 14.6% | -11.3% | 4.9% | 18.8% | -10% |
| CCc1ccc(S(=O)(=O)N2CCC3(CC(C(=O)NC)=NO3)C2)cc1 (stereo not given) | -3.25% | 1.3% | 3.29% | 5.36% | -4.05% | 4.68% | -7.8% | 1.58% | 5.13% | 0.139% |
| COCCNC(=O)c1cc(S(=O)(=O)N2CCCCC2)cs1 | -1.54% | 0% | -4.58% | -1.07% | 1.05% | 14.6% | 19.3% | 0.532% | 2.44% | 2.87% |
| CN1[C@H](CN2CCCC2)C[C@@H]2CN(C(=O)c3cccn3C)CC[C@@H]21 | -1.76% | -1.3% | 1.42% | 0.563% | -0.457% | 0.944% | -0.498% | 10.6% | 12.5% | -6.06% |
| O=C1NCCN(CC2CC2)C12CCN(Cc1ccc3c(c1)OCO3)CC2 | -1.54% | 19.5% | 3.24% | -8.47% | 6.07% | 16.9% | 30.6% | 4.74% | -7.69% | -3.74% |
| Cc1nc(CN2CCCC(CCc3ccc(F)cc3F)C2)c[nH]1 (stereo not given) | -4.78% | -2.7% | 37.1% | 4.75% | 1.05% | 3.94% | -3.62% | 2.66% | 7.32% | -1.62% |
| Cn1cc(CC(=O)N2CCC(Nc3cccnn3)CC2)c2ccccc21 | -3.59% | 18.2% | 3.22% | 3.73% | -7.99% | 5.96% | 4.59% | 7.84% | 32.9% | -10.9% |
| CC(=O)N1N=C(c2ccccc2)OC1C(=O)NCCC1=CCCCC1 (stereo not given) | 1.88% | 12% | -5.04% | -0.986% | 2.21% | 7.55% | 26.2% | -1.06% | 5% | -32.1% |
